# Screening data from PubChem BioAssay.
# Compounds with a hit are over-represented: about 7.4% of the library has one in this group of screens.
# Rab9 promoter act = qHTS Assay for Rab9 Promoter Activators; Huh7 Rab9 promoter-luciferase reporter, luminescence, 24 h; Potency, µM (series often up to 9.22 µM), for inactives: top-dose activation, negative = inhibition, hits mostly activators; AID 485297, 2010; 320,000 tested, 2.8% active; also: % of control where 0% means no effect; nearly all actives have a fitted effect of over 60% in size
#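 Luminescence from Amplite-detected luciferase (10 minutes, ambient) reports Rab9 promoter activation. Before that, stable Rab9-luciferase Huh7 cells (1500/well, reduced-serum OP-MEM I plus 10% FBS) were exposed to compound for 24 hours at 37C.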
# FLuc modulator = qHTS profiling assay for firefly luciferase inhibitor/activator using purifed enzyme and Km concentrations of substrates (counterscreen for miR-21 project) | AID 588342, 2011 | 360,000 tested, 6.9% active | Luciferin 4-monooxygenase (Photinus pyralis), P08659 | Potency, µM (doses to about 57.5 µM), for the others: at the top dose activity change, negative = inhibition, usual class: inhibitors | purified FLuc, Km substrates, luminescence inhibition;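 also: plate controls were vehicle for no effect and reference inhibitor for full effect; nearly all actives have a fitted effect of over 55% in size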
# Target sequence (P08659 whole entry, looked up): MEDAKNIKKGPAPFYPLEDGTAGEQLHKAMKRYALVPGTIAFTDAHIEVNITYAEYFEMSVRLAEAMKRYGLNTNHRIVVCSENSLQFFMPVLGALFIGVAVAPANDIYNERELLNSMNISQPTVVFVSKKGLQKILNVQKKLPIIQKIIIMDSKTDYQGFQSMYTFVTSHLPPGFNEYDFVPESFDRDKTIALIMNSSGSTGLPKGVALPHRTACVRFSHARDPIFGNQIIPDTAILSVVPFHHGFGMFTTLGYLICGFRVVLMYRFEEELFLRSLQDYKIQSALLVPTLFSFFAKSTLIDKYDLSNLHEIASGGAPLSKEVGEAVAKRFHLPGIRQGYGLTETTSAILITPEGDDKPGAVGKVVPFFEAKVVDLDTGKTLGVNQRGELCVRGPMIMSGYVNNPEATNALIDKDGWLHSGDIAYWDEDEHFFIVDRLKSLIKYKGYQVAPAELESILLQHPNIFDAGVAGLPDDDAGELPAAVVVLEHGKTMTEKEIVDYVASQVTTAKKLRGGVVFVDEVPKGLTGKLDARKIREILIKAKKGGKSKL
#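 Purified P. pyralis luciferase (10nM final) with 10uM D-luciferin and 10uM ATP (Km levels) in 50mM Tris acetate pH 7.5, 10mM Mg acetate, 0.01% Tween-20, 0.05% BSA; qHTS 6-point titration, ~60 µM downward; luminescence read.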
# NPC1 promoter act = qHTS Assay for NPC1 Promoter Activators | Huh7 NPC1 promoter luciferase reporter, 24 h | Potency, µM (top dose mostly 9.22 µM), for inactives: at the top dose activation, actives largely listed as activators | 320,000 tested, 2.4% active; also: % of control where 0% means no effect; nearly all actives have a fitted effect of over 60% in size
#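 Cells: Huh7 expressing luciferase under the NPC1 promoter, 1500/well. Seeded 2 h, compound added, incubated 24 h at 37 °C. Luciferase reagent, 10 min ambient, then luminescence.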
# SMN2 splice enh = qHTS Assay for Enhancers of SMN2 Splice Variant Expression; HEK293 SMN2-luciferase splicing reporter, luminescence, 30-36 h; Potency, µM (highest dose often 46.1 µM), for inactives: at the top dose activity change, positive = activation, most hits filed as activators; 210,000 tested, 2.8% active; AID 1458, 2008; also: % of control where 0% means no effect; nearly all actives have a fitted effect of over 55% in size
#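 HEK293 cells carry an SMN2 minigene-luciferase reporter in which exon 7 inclusion puts luciferase in frame. Cells were seeded at 2000 cells/well, attached for 10-12 hours, then exposed to compounds for 30-36 hours at 37C before ONE-Glo luminescence.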
# KinaseGlo FLuc = Counterscreen for Luciferase (Kinase-Glo TM) Inhibition. Luciferin 4-monooxygenase (Photuris pensylvanica), Q27757. AID 1379, 2008. Potency, µM (series often up to 38.3 µM), for inactives: at the highest dose activity change, negative = inhibition, usual class: inhibitors. 200,000 tested, 0.28% active. Kinase-Glo luciferase, ATP luminescence, 8 min; also: % is scaled to controls: 0 for no effect and ±100 for the full control effect; nearly all actives have a fitted effect of over 60% in size
#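 Luminescence was the read-out, taken after 8-minute incubation at ambient temperature. Luciferase turned over luciferin with 10 uM ATP in imidazole pH 7.2 buffer containing KCl, MgCl2, Tween 20 and BSA.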
# ELG1 genotoxic = qHTS screen for small molecules that induce genotoxicity in human embryonic kidney (HEK293T) cells expressing luciferase-tagged ELG1 | 330,000 tested, 1.3% active | Potency, µM (highest dose often 46 µM), inactives show at the highest dose activity change, positive = activation, most hits filed as activators | HEK293T ELG1-luciferase reporter, luminescence, 16 h; also: % of control where 0% means no effect; nearly all actives have a fitted effect of over 60% in size
#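 16 hr compound incubation (37 °C, 5% CO2) of HEK293T cells carrying luciferase-tagged ELG1; luciferase then measured by ONE-Glo luminescence after 30 min at RT.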
# * = called active by the depositor; ? = inconclusive; . = not tested or not shown; ! = not active in a repeat; [ ] = remark or other dose. Calls follow the shape of the dose curve; as a rule, active = well fitted curve in the direction sought with a large enough effect; inconclusive = small, poorly fitted or top-dose-only effect, or another doubt; inactive = no such curve, though single readings can be large; an effect the other way counts as inactive or inconclusive. Potency is read from the fitted curve at half-maximal effect.
SMILES,Rab9 promoter act,FLuc modulator,NPC1 promoter act,SMN2 splice enh,KinaseGlo FLuc,ELG1 genotoxic
COc1cccc(C(=O)NCc2ccc3c(c2)OCO3)c1OC,-0.1%,-1.9%,-2.2%,.,.,3.1%
N/C(=N\OC(=O)c1ccc(F)cc1)c1nonc1N,-7.6%,1.51µM*,-2.3%,11.2%,11.2µM*,4.5%
COc1ccc(-n2nc(C(=O)NCC(=O)N3CCCCCC3)c3ccccc3c2=O)cc1,6.8%,5.36µM*,-13.8%,.,.,-4.3%
O=C(CN1C(=O)COc2ccc(S(=O)(=O)N3CCCC3)cc21)N1CCN(c2cccc(C(F)(F)F)c2)CC1,.,-0.4%,.,2.8%,.,.
Cc1ccc(/C=N/Nc2nc(Cl)c(Cl)cc2Cl)s1,?,6.01µM*,?,?,8.7%,?
CCOC(=O)c1c(C)oc2nc(C)nc(NCc3ccc(OC)cc3OC)c12,.,-7.0%,.,.,.,.
C=CCOc1c(Br)cc(/C=N/Nc2ccc(C(=O)O)cc2)cc1OCC,3.55µM*,30.1µM*,2.82µM*,8.91µM*,1.8%,?
O=c1c2c(nc3cc(-c4ccc(Cl)cc4)[nH]n13)CCS2,?,2.13µM*,3.55µM*,12.6µM*,-7.4%,?
Cc1cccc(Cc2nnc(CCC(=O)N(C)CCc3ccccc3)o2)c1,3.98µM*,7.57µM*,3.55µM*,.,.,18.3µM*
COC(=O)c1ccc(NC(=O)Nc2cccc(F)c2)cc1,1.78µM*,4.78µM*,?,.,.,7.4%
Cc1cc(OCc2cc(C(=O)N(C)C3CCOC3)no2)cc(C)c1Cl (stereo not drawn),1.78µM*,6.01µM*,3.16µM*,.,.,?
O=c1[nH]n(-c2ncnc3c2cnn3-c2ccccc2)c(=O)c2ccccc12,5.1%,13.5µM*,-2.6%,-3.2%,0.2%,-0.4%
CC(=O)NCc1ccc2[nH]c(C)cc2c1,-2.7%,-2.4%,-0.6%,1.8%,1.7%,7.0%
CCC(=O)Nc1ccc(C)cc1-c1nc2ccccc2n(CC(=O)Nc2ccccc2Cl)c1=O,.,-6.6%,.,.,.,.
O=C(NCCN1CCCCC1)c1ccc(Cn2c(SCc3ccc(F)cc3)nc3cccnc32)cc1,.,8.49µM*,.,-6.9%,.,.
COc1ccc(-c2cc(C)nc(SCc3cccc(C(=O)O)c3)n2)cc1,-4.3%,?,-1.4%,15.8%,0.7%,6.3%
O=C(CCSc1ccccc1)N1CCOCC1,2.82µM*,19µM*,2.82µM*,12.6µM*,-14.7%,8.2µM*
O=C(CNC(=O)c1ccccc1)NCC(=O)OCC(=O)c1ccc(F)cc1,-2.4%,2.4%,-3.7%,22.6%,-7.5%,1.0%
O=C(NCc1ccco1)C1CCCN1C(=O)Nc1ccccc1Cl (stereo not drawn),-11.2%,-12.0%,-1.7%,1.2%,-1.7%,-2.3%
O=C(Nc1ccccc1)c1nc2ccccc2s1,2.51µM*,1.07µM*,2.82µM*,3.16µM*,?,2.91µM*
CCOC(=O)c1sc(NC(=O)c2ccc(CC)s2)nc1C,23.3%,?,-2.9%,2µM*,-6.5%,2.59µM*
Cc1cccc(NC(=S)NCCc2ccccc2)c1C,3.3%,-0.3%,1.3%,.,.,-4.8%
COc1ccccc1NC(=S)N/N=C/c1ccc(O)cc1,?,?,?,11.2µM*,-0.2%,?
CC(C)(C)c1ccc(OCC2CO2)cc1 (stereo not drawn),.,.,.,-1.2%,.,.
Cc1ccc(/C=N/Nc2ccc(Cl)c(C(=O)O)c2)s1,0.316µM*,4.78µM*,0.316µM*,0.891µM*,-0.4%,?
SMILES,Rab9 promoter act,FLuc modulator,NPC1 promoter act,SMN2 splice enh,KinaseGlo FLuc,ELG1 genotoxic
Cc1ccc(O)c(NC(=O)c2noc3c2CCCCC3)c1,?,4.78µM*,2.82µM*,3.98µM*!,-16.3%,?
CCCCC(=O)N(CCOC)c1nnc(-c2ccc(OC)cc2)s1,3.1%,6.6%[2.3 µM],1.5%,?,-0.1%,0.3%
Nc1nc(-c2cc(-c3ccccc3)no2)cs1,1µM*,3.01µM*,1µM*,.,.,2.06µM*
CCCOc1ccc(C(=O)NCC(c2ccc(OC)cc2)N2CCCCC2)cc1 (stereo not drawn),.,-1.8%,.,-6.6%,.,.
S=C(c1ccc(-c2cccc(Cl)c2)o1)N1CCOCC1,3.55µM*,5.36µM*,3.16µM*,25.1µM*,-0.5%,3.55µM*
N#C/C(=C/c1ccc(N2CCCCCC2)o1)c1ccc(Cl)cc1,3.98µM*,9.53µM*,26.3%,0.8%,-2.9%,?
CCc1cccc(NC(=O)NC(=O)Cn2nnc(C(=O)OC)c2C(=O)OC)c1,10.6%,0.1%,-5.6%,9.4%,8.3%,0.9%
O=C(COC(=O)c1cccnc1Cl)c1ccc(Cl)cc1Cl,-8.0%,0.757µM*,-0.3%,-4.5%,-12.7%,-0.5%
COc1cc(OC)c(NC(=O)Cn2cnc3c(nc4n3CCCCC4)c2=O)cc1Cl,.,5.0%,.,.,.,.
O=C(O)c1cc(N/N=C/c2cccnc2)ccc1Cl,23.9%,19µM*,25.9%,.,.,5.3%
Cc1nnc2c3ccccc3c(-c3ccc(O)cc3)nn12,-4.6%,-0.1%,-2.9%,28.6%,5.2%,?
CC1CCN(C(=O)c2cc3c(ccc4ccccc43)o2)CC1,0.282µM*,0.757µM*,0.447µM*,.,.,1.03µM*
O=S(=O)(c1ccc(Cl)cc1)N1CCN(C(=S)NCC2CCCO2)CC1 (stereo not drawn),6.7%,4.1%,-1.6%,.,.,-2.2%
O=C(Nc1nc(-c2ccccc2)ns1)c1ccncc1,28.2%,10.7µM*,23.8%,.,.,0.9%
O=C(O)c1ccc(/C=C2\SC(=S)N(NC(=O)c3ccccc3)C2=O)cc1,-5.6%[1.84 µM],?,0.9%,.,.,-3.4%
CCOc1ccccc1/C=N/Nc1ccccc1[N+](=O)[O-],3.55µM*,?,?,.,.,5.0%
CSc1ccccc1N=Cc1nc(-c2ccccc2)oc1O,-3.6%,9.53µM*,1.3%,28.3%,7.0%,?
COC(=O)c1cc(S(=O)(=O)N2CCN(c3cccc(Cl)c3)CC2)c[nH]1,-0.4%,4.0%,-7.9%,.,.,?
Cc1cc(C(=O)CSc2nncn2C)c(C)n1-c1ccccc1,0.447µM*,8.49µM*,2µM*,11.2µM*,-2.9%,-3.8%
CCOC(=O)c1cc(-c2ccc(C)o2)n[nH]1,-0.9%,?,-3.8%,-11.8%,0.8%,3.8%
COc1ccc2nc(NC(=O)c3ccc(NC(=O)C4CCCO4)cc3)sc2c1 (stereo not drawn),18.4%,9.53µM*,21.3%,.,.,-10.3%
